About 8,800 targets were measured; listed, in parts, are those with a hit and a random draw of the rest. About 0.5% of all pairs of compound and target were hits.
Tests used:
Test in all cases: log2 fold change, soluble protein after heating vs DMSO (PISA); higher = thermal stabilisation; K562 lysate, 10 uM; active = over 0.2 and 3.5 SD of the protein, either way, in both replicates (recomputed)
[1] = compound: Cc1cn(-c2cc(NC(=O)c3ccc(C)c(Nc4nccc(-c5cccnc5)n4)c3)cc(C(F)(F)F)c2)cn1 [nilotinib]
Procedure, shortened: (§1)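 Dounce homogenisation of K562 pellets in PBS pH 7.4 with 1 mM MgCl2 produced a crude extract, used at 1 mg/mL protein. Exposure to 10 μM compound lasted 30 min, and aliquots were then heated for 3 min across 48°C-58°C, pooled and brought to 0.5% NP-40 at 4°C. The supernatant after 21,000xg for 90 min was quantified by TMTpro 16plex LC-MS/MS with channel sums equalised. Duplicate values are given as log-two fold change in thermal stability relative to solvent controls.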

[2] = compound: Cc1nc(Nc2n[nH]c3c2CN(C(=O)N[C@H](CN(C)C)c2ccccc2)C3(C)C)c2sccc2n1
Procedure, shortened: as §1

[3] = compound: Cc1nc(Nc2ncc(C(=O)Nc3c(C)cccc3Cl)s2)cc(N2CCN(CCO)CC2)n1 [dasatinib]
Procedure, shortened: as §1

[4] = compound: Cc1ncc(-c2ccnc(Nc3ccc(S(C)(=O)=O)cc3)n2)n1C(C)C
Procedure, shortened: as §1

[5] = compound: Cn1cc(-c2ccc3c(c2)CCN3C(=O)Cc2cccc(C(F)(F)F)c2)c2c(N)ncnc21
Procedure, shortened: as §1

[6] = compound: Cn1cc(CNCC2CCN(c3ncc(C(=O)NO)cn3)CC2)c2ccccc21 [quisinostat]
Procedure, shortened: as §1

[7] = compound: Cn1cncc1[C@@](N)(c1ccc(Cl)cc1)c1ccc2c(c1)c(-c1cccc(Cl)c1)cc(=O)n2C [tipifarnib]
Procedure, shortened: as §1

[8] = compound: NC(=O)Nc1cc(-c2cccc(F)c2)sc1C(=O)N[C@H]1CCCNC1
Procedure, shortened: as §1

[9] = compound: NC(=O)c1cnc(N[C@@H]2CCCC[C@@H]2N)nc1Nc1cccc(-n2nccn2)c1
Procedure, shortened: as §1

[10] = compound: NC1(c2ccc(-c3nc4ccn5c(=O)[nH]nc5c4cc3-c3ccccc3)cc2)CCC1
Procedure, shortened: as §1

Measured: log2 fold change

GBF1 (UniProt Q92538)
inactive: [1] -0.021 | [2] 0.02 | [3] -0.088 | [4] 0.027 | [5] 0.021 | [6] -0.04 | [7] -0.003 | [8] 0.054 | [9] 0.018 | [10] -0.034

EIF2B4 (UniProt Q9UI10)
inactive: [1] 0.053 | [2] -0.005 | [3] 0.014 | [4] 0.033 | [5] -0.022 | [6] 0.02 | [7] 0.016 | [8] 0.022 | [9] 0.039 | [10] -0.021

EDARADD (UniProt Q8WWZ3)
UniProt Q8WWZ3, sequence (Q8WWZ3 whole entry, looked up): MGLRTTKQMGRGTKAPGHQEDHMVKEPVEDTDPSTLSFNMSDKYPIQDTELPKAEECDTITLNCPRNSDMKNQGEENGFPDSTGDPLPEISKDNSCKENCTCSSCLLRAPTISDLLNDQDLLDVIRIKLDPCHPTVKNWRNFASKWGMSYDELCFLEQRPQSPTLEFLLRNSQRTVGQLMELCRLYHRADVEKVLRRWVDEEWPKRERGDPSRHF
inactive: [1] 0.076 | [2] -0.036 | [3] -0.004 | [4] 0.008 | [5] 0.023 | [6] 0.07 | [7] 0.065 | [8] -0.05 | [9] -0.032 | [10] 0.019

EEF1AKMT4 (UniProt P0DPD7)
UniProt P0DPD7, sequence (P0DPD7 whole entry, looked up): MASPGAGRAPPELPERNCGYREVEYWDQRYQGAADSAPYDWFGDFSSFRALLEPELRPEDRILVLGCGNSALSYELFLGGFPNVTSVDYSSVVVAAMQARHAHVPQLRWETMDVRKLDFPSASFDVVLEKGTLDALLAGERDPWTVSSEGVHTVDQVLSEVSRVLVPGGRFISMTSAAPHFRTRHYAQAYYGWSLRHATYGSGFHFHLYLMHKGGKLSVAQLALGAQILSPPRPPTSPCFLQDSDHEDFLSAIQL
inactive: [1] -0.01 | [2] -0.064 | [3] -0.051 | [4] 0.04 | [5] -0.109 | [6] 0.075 | [7] 0.004 | [8] 0.105 | [9] 0.096 | [10] -0.064

EPB41 (UniProt P11171)
inactive: [1] -0.01 | [2] 0.024 | [3] 0 | [4] -0.007 | [5] 0.031 | [6] 0.039 | [7] 0.011 | [8] 0.003 | [9] 0.012 | [10] 0.003

FOXK1 (UniProt P85037)
inactive: [1] -0.006 | [2] -0.014 | [3] -0.065 | [4] -0.038 | [5] 0.004 | [6] -0.031 | [7] -0.042 | [8] -0.002 | [9] -0.011 | [10] 0.007

FTSJ1 (UniProt Q9UET6)
inactive: [1] -0.013 | [2] -0.039 | [3] -0.016 | [4] -0.007 | [5] -0.007 | [6] -0.032 | [7] -0.054 | [8] 0.035 | [9] -0.001 | [10] 0.029

FYB1 isoform 3 (UniProt O15117)
inactive: [1] 0.042 | [2] 0.004 | [3] -0.017 | [4] -0.025 | [5] 0.001 | [6] -0.068 | [7] -0.012 | [8] 0.034 | [9] 0.005 | [10] 0.021

EDC4 (UniProt Q6P2E9)
inactive: [1] 0 | [2] 0.007 | [3] -0.058 | [4] 0.007 | [5] -0.002 | [6] -0.071 | [7] -0.001 | [8] 0.01 | [9] 0.027 | [10] 0.011

FAM118A (UniProt Q9NWS6)
inactive: [1] -0.017 | [2] -0.03 | [3] -0.043 | [4] -0.003 | [5] -0.082 | [6] -0.103 | [7] 0.016 | [8] 0.013 | [9] 0.003 | [10] -0.023

FARSA (UniProt Q9Y285)
inactive: [1] -0.006 | [2] 0.017 | [3] -0.03 | [4] -0.003 | [5] 0.001 | [6] -0.037 | [7] 0.003 | [8] 0.009 | [9] -0.015 | [10] -0.056

ENO2 (UniProt P09104)
UniProt P09104, sequence (P09104 whole entry, looked up): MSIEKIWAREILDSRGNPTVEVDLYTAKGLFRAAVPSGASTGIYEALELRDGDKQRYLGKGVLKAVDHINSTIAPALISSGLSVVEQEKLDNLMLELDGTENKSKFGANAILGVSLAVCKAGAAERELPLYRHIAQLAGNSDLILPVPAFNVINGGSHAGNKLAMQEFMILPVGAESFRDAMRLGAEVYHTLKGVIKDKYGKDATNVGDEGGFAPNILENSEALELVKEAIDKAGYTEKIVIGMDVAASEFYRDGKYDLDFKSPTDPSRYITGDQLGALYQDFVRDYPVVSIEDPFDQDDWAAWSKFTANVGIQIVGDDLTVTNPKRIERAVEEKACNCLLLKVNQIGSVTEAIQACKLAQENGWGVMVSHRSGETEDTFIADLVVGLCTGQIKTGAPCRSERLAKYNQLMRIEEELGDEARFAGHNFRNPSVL
inactive: [1] 0.006 | [2] 0.017 | [3] 0.036 | [4] 0.025 | [5] 0 | [6] -0.03 | [7] -0.021 | [8] 0.001 | [9] -0.043 | [10] 0.003

EMP3 (UniProt P54852)
inactive: [1] 0.007 | [2] 0.094 | [3] -0.046 | [4] 0.02 | [5] -0.046 | [6] -0.144 | [7] 0.031 | [8] 0.013 | [9] -0.035 | [10] -0.008

EHD2 (UniProt Q9NZN4)
UniProt Q9NZN4, sequence (Q9NZN4 whole entry, looked up): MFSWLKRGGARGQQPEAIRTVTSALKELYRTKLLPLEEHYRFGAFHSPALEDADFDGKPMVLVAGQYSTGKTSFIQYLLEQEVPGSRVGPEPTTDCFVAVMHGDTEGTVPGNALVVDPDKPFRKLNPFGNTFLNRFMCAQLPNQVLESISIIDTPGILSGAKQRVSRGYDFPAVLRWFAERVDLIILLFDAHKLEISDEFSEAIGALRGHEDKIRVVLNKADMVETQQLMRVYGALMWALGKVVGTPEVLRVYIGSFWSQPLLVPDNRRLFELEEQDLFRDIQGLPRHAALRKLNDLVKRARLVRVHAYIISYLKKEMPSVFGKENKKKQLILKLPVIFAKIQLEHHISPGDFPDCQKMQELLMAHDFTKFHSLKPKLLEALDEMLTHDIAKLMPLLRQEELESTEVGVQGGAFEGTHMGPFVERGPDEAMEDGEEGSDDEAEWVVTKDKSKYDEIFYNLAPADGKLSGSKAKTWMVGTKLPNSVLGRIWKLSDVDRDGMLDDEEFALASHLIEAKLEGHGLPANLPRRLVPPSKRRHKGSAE
inactive: [1] 0.007 | [2] -0.02 | [3] -0.018 | [4] 0.019 | [5] -0.084 | [6] -0.074 | [7] -0.047 | [8] 0.09 | [9] 0.029 | [10] -0.042

ERAL1 (UniProt O75616)
inactive: [1] 0 | [2] -0.001 | [3] 0.01 | [4] 0.003 | [5] 0.018 | [6] -0.078 | [7] -0.027 | [8] 0.083 | [9] -0.052 | [10] 0.008

EIF2AK1 (UniProt Q9BQI3)
UniProt Q9BQI3, sequence (Q9BQI3 whole entry, looked up): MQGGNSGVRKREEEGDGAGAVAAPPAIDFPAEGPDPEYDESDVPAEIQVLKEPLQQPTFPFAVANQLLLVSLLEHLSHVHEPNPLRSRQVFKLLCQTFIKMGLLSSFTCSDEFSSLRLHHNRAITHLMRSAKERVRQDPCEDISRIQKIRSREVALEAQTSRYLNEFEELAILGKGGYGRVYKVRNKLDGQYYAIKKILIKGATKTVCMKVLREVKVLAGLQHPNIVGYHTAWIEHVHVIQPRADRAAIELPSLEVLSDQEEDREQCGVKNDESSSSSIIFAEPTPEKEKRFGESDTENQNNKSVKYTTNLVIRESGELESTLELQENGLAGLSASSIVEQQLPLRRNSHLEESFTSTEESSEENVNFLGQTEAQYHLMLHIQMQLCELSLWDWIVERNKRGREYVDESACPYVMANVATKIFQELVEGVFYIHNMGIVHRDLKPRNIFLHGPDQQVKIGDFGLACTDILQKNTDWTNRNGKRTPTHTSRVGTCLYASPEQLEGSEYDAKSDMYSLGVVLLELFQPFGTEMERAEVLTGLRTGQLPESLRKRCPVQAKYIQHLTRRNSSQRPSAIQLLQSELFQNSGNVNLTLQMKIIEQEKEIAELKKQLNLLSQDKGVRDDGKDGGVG
inactive: [1] -0.006 | [2] 0.211 | [3] -0.027 | [4] -0.154 | [5] 0.078 | [6] -0.077 | [7] 0.007 | [8] -0.031 | [9] 0.062 | [10] 0.021

ENGASE (UniProt Q8NFI3)
inactive: [1] 0.02 | [2] -0.083 | [3] 0.029 | [4] -0.034 | [5] 0.028 | [6] 0.009 | [7] 0.043 | [8] -0.04 | [9] 0.011 | [10] -0.025

GABPB1 (UniProt Q06547)
UniProt Q06547, sequence (Q06547 whole entry, looked up): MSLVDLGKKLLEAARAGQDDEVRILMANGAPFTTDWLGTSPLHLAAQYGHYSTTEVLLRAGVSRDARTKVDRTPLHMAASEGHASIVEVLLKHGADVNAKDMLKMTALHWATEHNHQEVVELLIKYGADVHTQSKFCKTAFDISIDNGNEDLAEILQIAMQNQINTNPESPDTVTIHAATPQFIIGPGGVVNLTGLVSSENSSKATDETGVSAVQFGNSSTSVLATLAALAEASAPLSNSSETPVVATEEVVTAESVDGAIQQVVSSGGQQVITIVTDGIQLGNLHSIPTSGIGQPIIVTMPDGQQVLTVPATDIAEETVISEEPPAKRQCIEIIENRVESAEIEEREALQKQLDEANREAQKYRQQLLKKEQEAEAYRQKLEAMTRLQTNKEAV
inactive: [1] -0.008 | [2] 0.012 | [3] -0.051 | [4] -0.023 | [5] 0.05 | [6] -0.036 | [7] 0.007 | [8] 0.031 | [9] 0.05 | [10] 0.033

FAM83D (UniProt Q9H4H8)
UniProt Q9H4H8, sequence (Q9H4H8 whole entry, looked up): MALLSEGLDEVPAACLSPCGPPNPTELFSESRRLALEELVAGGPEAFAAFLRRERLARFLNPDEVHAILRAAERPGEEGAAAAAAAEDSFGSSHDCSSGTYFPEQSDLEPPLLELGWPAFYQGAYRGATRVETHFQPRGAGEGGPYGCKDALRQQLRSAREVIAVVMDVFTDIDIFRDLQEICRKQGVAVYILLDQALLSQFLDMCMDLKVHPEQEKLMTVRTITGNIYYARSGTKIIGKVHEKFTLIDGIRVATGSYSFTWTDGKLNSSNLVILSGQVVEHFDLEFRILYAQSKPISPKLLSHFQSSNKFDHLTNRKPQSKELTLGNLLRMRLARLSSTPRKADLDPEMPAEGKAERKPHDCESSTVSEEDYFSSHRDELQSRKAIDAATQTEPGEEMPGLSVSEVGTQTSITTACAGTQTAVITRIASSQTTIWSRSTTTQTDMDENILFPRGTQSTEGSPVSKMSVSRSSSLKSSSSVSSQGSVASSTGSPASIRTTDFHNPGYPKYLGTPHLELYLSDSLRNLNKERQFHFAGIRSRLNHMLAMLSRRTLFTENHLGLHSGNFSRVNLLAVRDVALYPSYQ
inactive: [1] -0.042 | [2] 0.004 | [3] -0.026 | [4] 0.008 | [5] -0.033 | [6] -0.061 | [7] -0.02 | [8] -0.019 | [9] 0.05 | [10] 0.01

FTL (UniProt P02792)
inactive: [1] -0.039 | [2] 0.035 | [3] -0.03 | [4] -0.038 | [5] -0.012 | [6] 0.043 | [7] 0.017 | [8] 0.091 | [9] 0.009 | [10] 0.06

FUBP3 (UniProt Q96I24)
UniProt Q96I24, sequence (Q96I24 whole entry, looked up): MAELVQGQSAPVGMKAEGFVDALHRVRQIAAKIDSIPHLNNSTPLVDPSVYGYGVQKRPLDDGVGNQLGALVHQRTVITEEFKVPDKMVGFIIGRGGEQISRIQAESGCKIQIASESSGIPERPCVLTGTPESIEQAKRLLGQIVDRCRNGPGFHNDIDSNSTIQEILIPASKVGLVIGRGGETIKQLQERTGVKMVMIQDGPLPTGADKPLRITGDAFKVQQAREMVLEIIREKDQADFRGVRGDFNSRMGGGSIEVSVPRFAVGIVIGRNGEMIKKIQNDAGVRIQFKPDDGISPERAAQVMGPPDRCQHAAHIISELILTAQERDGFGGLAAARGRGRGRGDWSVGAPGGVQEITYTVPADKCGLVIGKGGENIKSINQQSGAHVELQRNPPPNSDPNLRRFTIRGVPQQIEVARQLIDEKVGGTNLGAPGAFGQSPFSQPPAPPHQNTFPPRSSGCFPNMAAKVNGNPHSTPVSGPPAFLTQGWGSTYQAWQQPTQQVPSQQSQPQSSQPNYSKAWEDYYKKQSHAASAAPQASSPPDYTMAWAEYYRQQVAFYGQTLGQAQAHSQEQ
inactive: [1] -0.201 | [2] -0.016 | [3] -0.094 | [4] 0.012 | [5] 0.01 | [6] -0.029 | [7] -0.009 | [8] 0.043 | [9] -0.005 | [10] 0.032

EIF2B3 (UniProt Q9NR50)
UniProt Q9NR50, sequence (Q9NR50 whole entry, looked up): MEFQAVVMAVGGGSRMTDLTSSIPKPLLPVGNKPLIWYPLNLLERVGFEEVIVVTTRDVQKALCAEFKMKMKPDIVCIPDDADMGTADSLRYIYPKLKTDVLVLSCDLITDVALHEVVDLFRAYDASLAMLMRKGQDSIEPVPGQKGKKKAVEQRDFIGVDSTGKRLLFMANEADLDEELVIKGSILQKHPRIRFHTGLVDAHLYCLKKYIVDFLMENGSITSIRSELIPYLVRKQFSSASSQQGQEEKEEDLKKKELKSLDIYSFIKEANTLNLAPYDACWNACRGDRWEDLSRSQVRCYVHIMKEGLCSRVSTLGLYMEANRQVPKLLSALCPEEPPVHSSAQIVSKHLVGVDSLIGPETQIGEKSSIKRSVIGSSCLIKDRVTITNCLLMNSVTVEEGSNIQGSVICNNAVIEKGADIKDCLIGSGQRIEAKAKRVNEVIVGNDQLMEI
inactive: [1] 0.001 | [2] 0.001 | [3] -0.049 | [4] 0.009 | [5] -0.024 | [6] -0.036 | [7] -0.013 | [8] 0.022 | [9] -0.008 | [10] -0.009

EEFSEC (UniProt P57772)
inactive: [1] 0.004 | [2] 0.01 | [3] -0.067 | [4] -0.03 | [5] 0.007 | [6] -0.043 | [7] -0.003 | [8] 0.052 | [9] 0 | [10] -0.019

FXR1 (UniProt P51114)
inactive: [1] -0.139 | [2] 0.031 | [3] 0.028 | [4] -0.011 | [5] 0.018 | [6] -0.057 | [7] -0.005 | [8] 0.024 | [9] -0.001 | [10] -0.047

EP400 isoform 5 (UniProt Q96L91)
inactive: [1] -0.05 | [2] -0.04 | [3] 0.001 | [4] -0.025 | [5] -0.005 | [6] -0.014 | [7] 0.04 | [8] 0.012 | [9] 0.019 | [10] -0.003

FECH isoform 2 (UniProt P22830)
UniProt P22830, sequence (P22830 whole entry, looked up): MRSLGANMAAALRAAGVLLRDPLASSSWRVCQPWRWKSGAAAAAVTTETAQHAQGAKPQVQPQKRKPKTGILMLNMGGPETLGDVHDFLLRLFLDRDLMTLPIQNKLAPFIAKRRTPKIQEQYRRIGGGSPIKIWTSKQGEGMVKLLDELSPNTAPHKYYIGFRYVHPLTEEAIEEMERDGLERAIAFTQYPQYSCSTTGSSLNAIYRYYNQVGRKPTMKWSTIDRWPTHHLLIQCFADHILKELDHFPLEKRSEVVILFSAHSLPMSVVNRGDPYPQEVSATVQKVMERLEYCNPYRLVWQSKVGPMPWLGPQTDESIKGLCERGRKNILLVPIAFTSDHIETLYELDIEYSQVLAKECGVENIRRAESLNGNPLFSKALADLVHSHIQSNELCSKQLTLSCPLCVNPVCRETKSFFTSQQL
inactive: [1] 0.796 | [2] 0 | [3] 0.353 | [4] 0.364 | [5] 0.009 | [6] 0.333 | [7] -0.007 | [8] -0.013 | [9] 0.139 | [10] 0.053

ESYT2 (UniProt H7BXI1)
inactive: [1] 0.016 | [2] -0.017 | [3] -0.01 | [4] 0.037 | [5] 0.02 | [6] 0.027 | [7] 0.009 | [8] -0.015 | [9] -0.031 | [10] -0.051

EEF1AKNMT (UniProt Q8N6R0)
inactive: [1] 0.006 | [2] -0.008 | [3] -0.044 | [4] -0.011 | [5] 0.043 | [6] -0.093 | [7] -0.003 | [8] 0.045 | [9] -0.013 | [10] 0.01

GDPD1 (UniProt Q8N9F7)
UniProt Q8N9F7, sequence (Q8N9F7 whole entry, looked up): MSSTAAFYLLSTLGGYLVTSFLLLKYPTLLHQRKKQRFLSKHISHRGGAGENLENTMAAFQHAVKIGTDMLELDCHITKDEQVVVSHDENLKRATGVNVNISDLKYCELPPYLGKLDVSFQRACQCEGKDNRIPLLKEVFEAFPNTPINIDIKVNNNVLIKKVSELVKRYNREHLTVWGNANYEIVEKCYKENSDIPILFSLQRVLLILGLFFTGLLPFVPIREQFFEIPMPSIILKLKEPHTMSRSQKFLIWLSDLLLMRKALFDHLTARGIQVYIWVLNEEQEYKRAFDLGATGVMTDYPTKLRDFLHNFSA
inactive: [1] -0.047 | [2] 0.011 | [3] 0.026 | [4] 0.011 | [5] -0.05 | [6] -0.056 | [7] 0.024 | [8] -0.02 | [9] 0.053 | [10] -0.017
